# Assay results taken from the supplement of paper PMC10681739.
# Key:
# ETS1 [1] = molecular target: T1, ETS1 (UniProt P14921); assay: ETS1 binding intensity (PBM fluorescence), ETS1 alone (arbitrary fluorescence units); higher = stronger binding; conditions: ETS1 concentration 1 nM; RUNX1 concentration 0 nM
# T1 sequence: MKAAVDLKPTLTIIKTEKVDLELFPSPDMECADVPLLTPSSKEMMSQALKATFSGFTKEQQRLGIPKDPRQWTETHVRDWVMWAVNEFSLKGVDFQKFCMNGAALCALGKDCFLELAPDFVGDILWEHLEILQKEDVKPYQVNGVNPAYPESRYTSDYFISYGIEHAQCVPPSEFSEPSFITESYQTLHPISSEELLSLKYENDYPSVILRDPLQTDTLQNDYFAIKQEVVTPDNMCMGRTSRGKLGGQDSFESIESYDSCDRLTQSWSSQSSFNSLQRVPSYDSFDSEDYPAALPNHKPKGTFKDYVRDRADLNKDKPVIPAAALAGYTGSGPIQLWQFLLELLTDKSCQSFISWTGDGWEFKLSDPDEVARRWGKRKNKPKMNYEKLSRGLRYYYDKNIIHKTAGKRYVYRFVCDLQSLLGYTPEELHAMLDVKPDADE
# RUNX1 [2] = molecular target: RUNX1 (UniProt Q01196); assay: RUNX1 binding intensity (PBM fluorescence), RUNX1 alone (arbitrary fluorescence units); higher = stronger binding; conditions: RUNX1 concentration 2 nM; ETS1 concentration 0 nM
# Sequence of RUNX1 (Q01196 whole entry): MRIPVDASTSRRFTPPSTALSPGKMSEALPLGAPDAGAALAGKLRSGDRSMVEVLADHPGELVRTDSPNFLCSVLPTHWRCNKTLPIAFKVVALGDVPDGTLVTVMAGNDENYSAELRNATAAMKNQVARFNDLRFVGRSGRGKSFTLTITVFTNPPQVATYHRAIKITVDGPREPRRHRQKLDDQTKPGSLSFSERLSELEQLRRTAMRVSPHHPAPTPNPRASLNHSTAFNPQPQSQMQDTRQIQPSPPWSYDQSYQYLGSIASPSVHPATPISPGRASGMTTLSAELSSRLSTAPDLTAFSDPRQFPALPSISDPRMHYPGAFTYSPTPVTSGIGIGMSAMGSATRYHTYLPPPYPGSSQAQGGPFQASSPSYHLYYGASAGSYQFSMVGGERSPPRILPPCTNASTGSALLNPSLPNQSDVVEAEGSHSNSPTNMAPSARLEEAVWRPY
# Method: (§1)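 Cooperative gcPBM on 36-bp genomic probes with neighbouring ETS1 and RUNX1 sites. Recombinant human RUNX1 (2 nM) was incubated alone or with ETS1 (25 nM) and detected with anti-RUNX1 antibody plus Alexa488 secondary. Values are medians over 4 replicate spots; the RUNX1+ETS1 data were normalised to the RUNX1-only data. The probes sit in constant array flanks that are not printed.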
# ETS1 [3] = molecular target: T1, ETS1; assay: ETS1 binding intensity (PBM fluorescence) in presence of RUNX1, normalised to ETS1-only experiment (arbitrary fluorescence units); higher = stronger binding; conditions: ETS1 concentration 1 nM; RUNX1 concentration 25 nM
# RUNX1 [4] = molecular target: RUNX1 (UniProt Q01196); assay: RUNX1 binding intensity (PBM fluorescence) in presence of ETS1, normalised to RUNX1-only experiment (arbitrary fluorescence units); higher = stronger binding; conditions: RUNX1 concentration 2 nM; ETS1 concentration 25 nM
# Method: as §1
# 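For RUNX1 binding intensity (PBM fluorescence) in presence of ETS1, normalised to RUNX1-only experiment in this document: Full-length recombinant human ETS1 or RUNX1 bound to double-stranded 36-bp genomic probes on microarrays, detected by protein-specific primary antibody and Alexa488 secondary, spot fluorescence as median of four replicate spots.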
# 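For RUNX1 binding intensity (PBM fluorescence), RUNX1 alone in this document: Full-length recombinant human RUNX1 bound to double-stranded 36-bp genomic probes on a high-density microarray, scored as Alexa488 fluorescence per spot via anti-RUNX1 antibody, median of four replicate spots.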
sequence,measurement,setting,value
AGAACAAAACAGGAAATAGTGGTTTGCAAAAATATA,ETS1 binding intensity,ETS1 [1],5780
same,RUNX1 binding intensity,RUNX1 [2],736
same,ETS1 binding intensity,ETS1 [3],8400
same,RUNX1 binding intensity,RUNX1 [4],1730
TATGTGTTTTAGGCAGGATGTGGGTTTTAGTCTTTC,ETS1 binding intensity,ETS1 [1],8060
same,RUNX1 binding intensity,RUNX1 [2],840
same,ETS1 binding intensity,ETS1 [3],36400
same,RUNX1 binding intensity,RUNX1 [4],2200
TCACTCTAACAGGATATTGTGGTTAACTATGTTGCC,ETS1 binding intensity,ETS1 [1],2460
same,RUNX1 binding intensity,RUNX1 [2],2580
same,ETS1 binding intensity,ETS1 [3],17400
same,RUNX1 binding intensity,RUNX1 [4],14800
TCTCCCGGAACTGCTCCTTCACCATGATGACCGCTG,ETS1 binding intensity,ETS1 [1],590
same,RUNX1 binding intensity,RUNX1 [2],966
same,ETS1 binding intensity,ETS1 [3],542
same,RUNX1 binding intensity,RUNX1 [4],1090
CCCGCCACTTCCCTGCCTCTGCGGGAGCCCCCCAGC,ETS1 binding intensity,ETS1 [1],573
same,RUNX1 binding intensity,RUNX1 [2],938
same,ETS1 binding intensity,ETS1 [3],545
same,RUNX1 binding intensity,RUNX1 [4],1430
CCCGGGGGCAGGAAATGTCGCCTTACCCACAGCCTT,ETS1 binding intensity,ETS1 [1],2470
same,RUNX1 binding intensity,RUNX1 [2],873
same,ETS1 binding intensity,ETS1 [3],5930
same,RUNX1 binding intensity,RUNX1 [4],1210
GACGGGAGCACCGGAAGCGGTCTTTCCCCGAGCGGA,ETS1 binding intensity,ETS1 [1],12900
same,RUNX1 binding intensity,RUNX1 [2],736
same,ETS1 binding intensity,ETS1 [3],12500
same,RUNX1 binding intensity,RUNX1 [4],2370
GGGGTCAGGAAATGGGTGTGCCGCGGGTAAGGCGCT,ETS1 binding intensity,ETS1 [1],949
same,RUNX1 binding intensity,RUNX1 [2],733
same,ETS1 binding intensity,ETS1 [3],921
same,RUNX1 binding intensity,RUNX1 [4],984
CTCCGGCGGAAGTTGTCTCTTCGCCGCCGCCGCAGC,ETS1 binding intensity,ETS1 [1],3590
same,RUNX1 binding intensity,RUNX1 [2],792
same,ETS1 binding intensity,ETS1 [3],5200
same,RUNX1 binding intensity,RUNX1 [4],1690
GCGGGGCGCAGGAAGCGGGGCGAAACCACTGTTGGC,ETS1 binding intensity,ETS1 [1],1040
same,RUNX1 binding intensity,RUNX1 [2],753
same,ETS1 binding intensity,ETS1 [3],1550
same,RUNX1 binding intensity,RUNX1 [4],1010
CAGATTCAAGGAAGTGGTGGTGGTTTGGTGTCGTTG,ETS1 binding intensity,ETS1 [1],738
same,RUNX1 binding intensity,RUNX1 [2],755
same,ETS1 binding intensity,ETS1 [3],1370
same,RUNX1 binding intensity,RUNX1 [4],907
ATCAGTCAACTTCCCCCACTCCCTCCCACAAAGAAA,ETS1 binding intensity,ETS1 [1],1010
same,RUNX1 binding intensity,RUNX1 [2],1400
same,ETS1 binding intensity,ETS1 [3],979
same,RUNX1 binding intensity,RUNX1 [4],1300
ACAACCCGGAAGTTGGCGCAGCGCGGTTGCCAATGG,ETS1 binding intensity,ETS1 [1],4350
same,RUNX1 binding intensity,RUNX1 [2],671
same,ETS1 binding intensity,ETS1 [3],4910
same,RUNX1 binding intensity,RUNX1 [4],1300
CGGCAGGGAAGCAGGAAACCGCGAGTGGAGAAAGGG,ETS1 binding intensity,ETS1 [1],1790
same,RUNX1 binding intensity,RUNX1 [2],1160
same,ETS1 binding intensity,ETS1 [3],3790
same,RUNX1 binding intensity,RUNX1 [4],2170
ACTTTCGCGACGCAGGAAGCGCCCACAAAGGGAGGA,ETS1 binding intensity,ETS1 [1],2020
same,RUNX1 binding intensity,RUNX1 [2],802
same,ETS1 binding intensity,ETS1 [3],3000
same,RUNX1 binding intensity,RUNX1 [4],889
GGTGACACGGCCGGCTTCCTGCCGCAGAGCTCCTGG,ETS1 binding intensity,ETS1 [1],719
same,RUNX1 binding intensity,RUNX1 [2],768
same,ETS1 binding intensity,ETS1 [3],639
same,RUNX1 binding intensity,RUNX1 [4],1040
GCAACAGGAAGGACCAAGTCCCCTCCCGCAATTTTA,ETS1 binding intensity,ETS1 [1],627
same,RUNX1 binding intensity,RUNX1 [2],888
same,ETS1 binding intensity,ETS1 [3],955
same,RUNX1 binding intensity,RUNX1 [4],1020
GGCGGCACTAGGCTTCCGCCTCACCGCAGTGGGGTT,ETS1 binding intensity,ETS1 [1],362
same,RUNX1 binding intensity,RUNX1 [2],855
same,ETS1 binding intensity,ETS1 [3],845
same,RUNX1 binding intensity,RUNX1 [4],1430
TGCAGCCTATTTCCTCTAACCCGCAGATCCACTATG,ETS1 binding intensity,ETS1 [1],536
same,RUNX1 binding intensity,RUNX1 [2],1470
same,ETS1 binding intensity,ETS1 [3],728
same,RUNX1 binding intensity,RUNX1 [4],2250
ATGAACCACTTCCTGTGTGTTCCCACAGAGGTCAGG,ETS1 binding intensity,ETS1 [1],2670
same,RUNX1 binding intensity,RUNX1 [2],742
same,ETS1 binding intensity,ETS1 [3],4320
same,RUNX1 binding intensity,RUNX1 [4],7110
CCGGGACCGGAAGAGGGAGCCGTGGTTGCTGGAACT,ETS1 binding intensity,ETS1 [1],3040
same,RUNX1 binding intensity,RUNX1 [2],744
same,ETS1 binding intensity,ETS1 [3],4030
same,RUNX1 binding intensity,RUNX1 [4],1960
GTTTAACAGGAAACCCTGCAGACCACAGGTTCTGTC,ETS1 binding intensity,ETS1 [1],1220
same,RUNX1 binding intensity,RUNX1 [2],807
same,ETS1 binding intensity,ETS1 [3],3630
same,RUNX1 binding intensity,RUNX1 [4],1680
TGGCGCTTCCTGTCGCTACCGCTGCGGCCCAGGGCC,ETS1 binding intensity,ETS1 [1],819
same,RUNX1 binding intensity,RUNX1 [2],755
same,ETS1 binding intensity,ETS1 [3],763
same,RUNX1 binding intensity,RUNX1 [4],1860
GGTTTAACGTTTCCGGTTTGTGGCTAGTTTCTTGTC,ETS1 binding intensity,ETS1 [1],7540
same,RUNX1 binding intensity,RUNX1 [2],1060
same,ETS1 binding intensity,ETS1 [3],12500
same,RUNX1 binding intensity,RUNX1 [4],3520
TGGCTTATCCTAACAGGAAGTGGTTTATCTGATCCT,ETS1 binding intensity,ETS1 [1],16100
same,RUNX1 binding intensity,RUNX1 [2],767
same,ETS1 binding intensity,ETS1 [3],31300
same,RUNX1 binding intensity,RUNX1 [4],2390
ATTTTTCCTTCCTTCTCCCGTCCCCGCAGAGTGCAA,ETS1 binding intensity,ETS1 [1],507
same,RUNX1 binding intensity,RUNX1 [2],1540
same,ETS1 binding intensity,ETS1 [3],465
same,RUNX1 binding intensity,RUNX1 [4],1520
CAGGGTGTCGGCTTCCGGCGGTTGCCCACTTTCGGC,ETS1 binding intensity,ETS1 [1],1100
same,RUNX1 binding intensity,RUNX1 [2],763
same,ETS1 binding intensity,ETS1 [3],1090
same,RUNX1 binding intensity,RUNX1 [4],1790
ACATTCTTCCGGTTGGACCTCCGCGGTCAGCGCTGT,ETS1 binding intensity,ETS1 [1],871
same,RUNX1 binding intensity,RUNX1 [2],1110
same,ETS1 binding intensity,ETS1 [3],1710
same,RUNX1 binding intensity,RUNX1 [4],3220
GCTGAGGCCGGAAGAGGGTGGGGCCGCGGTGGCTAG,ETS1 binding intensity,ETS1 [1],2170
same,RUNX1 binding intensity,RUNX1 [2],756
same,ETS1 binding intensity,ETS1 [3],3070
same,RUNX1 binding intensity,RUNX1 [4],1260
ACAGCTCACACAGGAAATACAAACCTCAAAAAGCAA,ETS1 binding intensity,ETS1 [1],2600
same,RUNX1 binding intensity,RUNX1 [2],1070
same,ETS1 binding intensity,ETS1 [3],7480
same,RUNX1 binding intensity,RUNX1 [4],1670
GCTGTGCCGGCAGGATGTGGTCTTTGGTTTCTGTTT,ETS1 binding intensity,ETS1 [1],5560
same,RUNX1 binding intensity,RUNX1 [2],850
same,ETS1 binding intensity,ETS1 [3],12300
same,RUNX1 binding intensity,RUNX1 [4],3250
AAGTTTTGGGTTTTCCGCCCACAGCCGCCGAAAGTG,ETS1 binding intensity,ETS1 [1],630
same,RUNX1 binding intensity,RUNX1 [2],888
same,ETS1 binding intensity,ETS1 [3],684
same,RUNX1 binding intensity,RUNX1 [4],1090
TAGGCAGGCAGGATGTGCCTATAAGCCACATGAATG,ETS1 binding intensity,ETS1 [1],1930
same,RUNX1 binding intensity,RUNX1 [2],726
same,ETS1 binding intensity,ETS1 [3],2240
same,RUNX1 binding intensity,RUNX1 [4],962
AACTTAGCTTCCGGGAAGAAGGCGAGCGGTGGGAGG,ETS1 binding intensity,ETS1 [1],780
same,RUNX1 binding intensity,RUNX1 [2],735
same,ETS1 binding intensity,ETS1 [3],724
same,RUNX1 binding intensity,RUNX1 [4],1400
TTAGATGTGCCTACATCCTGACCTCAAAAACCTCTG,ETS1 binding intensity,ETS1 [1],561
same,RUNX1 binding intensity,RUNX1 [2],791
same,ETS1 binding intensity,ETS1 [3],767
same,RUNX1 binding intensity,RUNX1 [4],957
GGCAAACAGGAAACACTCCCAGGGCTGTGGGCTCCT,ETS1 binding intensity,ETS1 [1],1550
same,RUNX1 binding intensity,RUNX1 [2],727
same,ETS1 binding intensity,ETS1 [3],1790
same,RUNX1 binding intensity,RUNX1 [4],1150
GCTCCTGGCCCGCACTTCCGACCACACACTGGGGAC,ETS1 binding intensity,ETS1 [1],557
same,RUNX1 binding intensity,RUNX1 [2],1180
same,ETS1 binding intensity,ETS1 [3],592
same,RUNX1 binding intensity,RUNX1 [4],1610
CCGCCGACACACTTCCGGCGGCCACCACAGGGTATT,ETS1 binding intensity,ETS1 [1],3140
same,RUNX1 binding intensity,RUNX1 [2],795
same,ETS1 binding intensity,ETS1 [3],3660
same,RUNX1 binding intensity,RUNX1 [4],1910
TGCACGGTAAGCAGGAAGCTGCGGCCGAGCTGAGTC,ETS1 binding intensity,ETS1 [1],2020
same,RUNX1 binding intensity,RUNX1 [2],687
same,ETS1 binding intensity,ETS1 [3],3120
same,RUNX1 binding intensity,RUNX1 [4],1030
CACTTCCTGCCCTCTTCCACTTTCAAAACCACATCA,ETS1 binding intensity,ETS1 [1],869
same,RUNX1 binding intensity,RUNX1 [2],4540
same,ETS1 binding intensity,ETS1 [3],1850
same,RUNX1 binding intensity,RUNX1 [4],9880
AAATCACATACCCGGAAACCACATGCACAGAAGTGG,ETS1 binding intensity,ETS1 [1],1480
same,RUNX1 binding intensity,RUNX1 [2],1090
same,ETS1 binding intensity,ETS1 [3],3060
same,RUNX1 binding intensity,RUNX1 [4],2090
ACCAGCAACGGAAATCAGATCTCTTGTGGTTATTAT,ETS1 binding intensity,ETS1 [1],1480
same,RUNX1 binding intensity,RUNX1 [2],994
same,ETS1 binding intensity,ETS1 [3],7160
same,RUNX1 binding intensity,RUNX1 [4],1680
